In PubChem BioAssay AID540351 (The Scripps Research Institute Molecular Screening Center, 2011):
Values without a mark were called inactive. How the calls were made is not given here.

System: Phorbol Ester
Assay: off-target receptor, channel and CYP panel, profiling panel, selectivity assay for S1P3 agonist project, biochemical, Ricerca HitProfilingScreen, CYP450 (AID 540351)
Conditions: Ricerca receptor/enzyme binding panel plus CYP450, at 30 µM, stronger effect = higher value

SMILES: O=C(c1cc(C2CC2)on1)N(C1CCCCC1)C1CCCCC1
- inhibition: -19%
